# Source: PubChem BioAssay (National Center for Advancing Translational Sciences (NCATS))
# The list is not random: actives were taken first. Their share in the collection is about 21%.
# Shiga toxin inh – A qHTS for Small Molecule Inhibitors of Shiga Toxin; Vero cells, Shiga toxin protein synthesis inhibition reporter; inhibition, % at 38.7 µM; 290,000 tested, 9.2% active; in the data active = inhibition mostly above about 28%, no sharp cut-off; inactive = mostly below about 43%; note: 0% is about no effect
# AMA1-RON2 inh – qHTS for Inhibitors of AMA1-RON; Towards Development of Antimalarial Drug Lead: Primary Screen | Plasmodium falciparum AMA1 (3D7) - RON2 peptide interaction | AlphaScreen AMA1-biotinylated RON2 peptide binding | Potency, µM (titrated, usually from 58.2 µM), inactives show top-dose activity change, negative = inhibition, most hits filed as inhibitors | 360,000 tested, 0.2% active | AID 720542, 2013;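 note: potency is the fitted concentration of half-maximal effect; 0% = vehicle wells and -100% = peptide control; nearly all actives have a fitted effect of over 45% in size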
#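 AMA1 (3D7) with his tag at 25 nM final met compounds first, then biotinylated RON2 peptide at 25 nM; detection used donor plus acceptor beads, 10 µg/mL apiece, read by AlphaScreen after 30 min at room temperature.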
# CHX counter – Cycloheximide Counterscreen for Small Molecule Inhibitors of Shiga Toxin | cell reporter, cycloheximide protein synthesis inhibition counterscreen | max response, % | 300,000 tested, 12% active | AID 2314, 2010; in the data active = max response mostly above about 13%, no sharp cut-off; inactive = mostly below about 14%; note: read at 38.3 µM for the half of the compounds with a filed dose; 0% is about no effect
# HCV inh – qHTS Assay for Inhibitors of Hepatitis C Virus (HCV); Huh7.5.1 HCVcc-Cre infection, luciferase reporter, 44 h; Potency, µM (top dose mostly 41.8 µM), without a hit: at the top dose activity change, negative = inhibition, actives largely listed as inhibitors; 340,000 tested, 3.4% active; AID 651820, 2012; note: potency is the fitted concentration of half-maximal effect; % is set by controls: 0 for no effect and ±100 for the full control effect
#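 Infectious HCVcc-Cre (~0.5 moi) was added to cells just after compound, with cells seeded 4 h earlier at 1,000 per well. Luciferase activity after 44 h culture reported infection; substrate was incubated 15 min at room temperature before reading.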
# Pf growth 48h – Primary qHTS for delayed death inhibitors of the malarial parasite plastid, 48 hour incubation; P. falciparum luciferase growth in erythrocytes, 48 h; Potency, µM (highest dose often 28.7 µM), inactives show top-dose activity change, negative = inhibition, actives largely listed as inhibitors; 310,000 tested, 5.9% active; AID 504832, 2011; note: potency is the fitted concentration of half-maximal effect; % is set by controls: 0 for no effect and ±100 for the full control effect
#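 Luciferase-expressing P. falciparum in infected erythrocytes (2% hematocrit, 0.1% parasitemia final) in RPMI 1640/0.5% Albumax were exposed to compound for 48 hours at 37 C, 5% CO2; growth read as luminescence.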
# Pf growth 96h – Primary qHTS for delayed death inhibitors of the malarial parasite plastid, 96 hour incubation; Potency, µM (titrated, usually from 28.7 µM), inactives show top-dose activity change, negative = inhibition, hits mostly inhibitors; P. falciparum luciferase reporter growth, 96 h; 320,000 tested, 6.9% active; note: potency is the fitted concentration of half-maximal effect; % is set by controls: 0 for no effect and ±100 for the full control effect
#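 Delayed-death screen, second-generation endpoint: infected erythrocytes, 2% hematocrit, 0.05% parasitemia final; 96 hours at 37 C, 5% CO2; luciferase detection reagent; luminescence decrease equals reduced growth.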
# Numbers without * were called inactive; u = inconclusive; x = not tested or not shown; ! = not active in a repeat; [ ] = another dose, or the depositor's remark. Unless noted, calls come from the whole dose curve; as a rule, active = well fitted curve in the direction sought with a large enough effect; inconclusive = small, poorly fitted or top-dose-only effect, or another doubt; inactive = no such curve, though single readings can be large; an effect the other way counts as inactive or inconclusive.
SMILES,Shiga toxin inh,AMA1-RON2 inh,CHX counter,HCV inh,Pf growth 48h,Pf growth 96h
O=C(c1ccco1)N1CCN(CCOc2ccc(F)cc2)CC1,17,4%,2,10%,-9%,14%
Cc1ccc2nc(N(CCCN(C)C)C(=O)c3ccc(S(=O)(=O)N4CCc5ccccc5C4)cc3)sc2c1,-15,u,-7,u,u,u
CCOc1ccccc1CNC(=O)CCCn1ccc2cc(S(=O)(=O)N3CCCC3)ccc21,-3,7%,0,5%,u,u
O=C1C=C(NC2=CC3OC(c4ccccc4)OCC3OC2=O)CCC1 (configuration not stated),35*,11%,27*,u,-4%,2%
COc1ccc(C(=O)CC(=O)c2ccccc2O)cc1OC,79*,83%,34*,-8%,u,6%
O=C(Nc1ncccn1)c1ccc([N+](=O)[O-])o1,64*,0%,52*,u,8.3µM*,64%
Cc1cc(/C=C2\SC(=Nc3ccccc3)NC2=O)c(C)n1-c1ccc(S(N)(=O)=O)cc1,-16,-1%,-1,4.5µM*,4.1µM*,u
O=C(Nc1ccc(Cl)cc1Cl)C1=Cc2ccccc2OC1,68*,12%,54*,-4%,x,134%
Cc1ccc(C)c(NC(=O)Cn2cnc3c(oc4ccccc43)c2=O)c1,-8,-3%,8,-3%,10µM*,u
CCOc1ccccc1C(=O)Nc1ccccc1O,0,-18%,-2,11µM*,u,x
Cc1cc(C(F)(F)F)nc(SCC(=O)Nc2c(C)n(C)n(-c3ccccc3)c2=O)n1,-17,-1%,-3,-2%,16%,-21%
Cc1ccc(C)c(S(=O)(=O)N2CCCC2CNC(=O)c2ccc([N+](=O)[O-])cc2)c1 (configuration not stated),x,5%,x,11µM*,10µM*,u
COc1ccc(C(=O)Nc2cccc3ccccc23)cc1,32,-1%,21*,-5%,57%,u
CN(C)C(=O)C12CCC(C)(c3nc4ccccc4nc31)C2(C)C (configuration not stated),-7,7%,4,5%,-26%,2.6µM*
O=C(NCCNC(=O)c1ccccc1Br)c1cccnc1,-7,-22%,-1,1%,0%,u
COc1cc(C)ccc1OCC(=O)Nc1ccccc1N1CCOCC1,x,-13%,x,u,u,u
CCOC(=O)O[C@]1(C(=O)OCCl)CC[C@@H]2[C@H]3CCC4=CC(=O)C=C[C@]4(C)[C@@H]3[C@@H](O)C[C@@]21C,x,x,x,x,-19%,-21%
COc1ccc(CN(CC(=O)NC2CCCC2)C(=O)CCC(=O)Nc2nc(C)cs2)cc1,-16,6%,-6,11%,-25%,-5%
Cn1cc(CCC(=O)N2CCCC(N3CCN(c4ccccc4F)CC3)C2)cn1 (configuration not stated),16,-3%,7,6%,40%,u
CC12CCC(O)CC1CCC1C2CCC2(C)C(C3=CC(=O)OC3)C(O)CC12O (configuration not stated),x,-7%,x,u,x,x
Cc1ccccc1/C=N/NC(=O)CSc1nc2ccccc2o1,93*,0%,24*,1%,191%,297%
O=C(Nc1nnc(-c2cccnc2)o1)c1ccccc1Cl,18,9%,9,26%,8%,44%
CCOc1cc(C(=O)N/N=C\c2cn(CC)nc2C)cc(OCC)c1OCC,12,37%,8,u,-9%,u
Cc1noc(C)c1S(=O)(=O)N(C)C[C@H]1Oc2ccc(NC(=O)CCC(F)(F)F)cc2C(=O)N([C@H](C)CO)C[C@@H]1C,x,-6%,x,7%,x,x
CCc1nnc(NC(=O)CCC(=O)N2CCC(Cc3ccccc3)CC2)s1,6,9%,-1,2%,-30%,10µM*
SMILES,Shiga toxin inh,AMA1-RON2 inh,CHX counter,HCV inh,Pf growth 48h,Pf growth 96h
CCOC(=O)N(C)c1c(CC)nc2c(OCc3ccccc3)cccn12,x,-2%,x,x,x,x
COc1cccc(N2CCN(CC(=O)Nc3ccc(S(=O)(=O)N4CCCCCC4)cc3)CC2)c1,x,-4%[11.6 µM],x,u,12µM*,u
O=C(Nc1ccc(O)c2c(=O)cc(-c3ccccc3Cl)oc12)c1ccc(F)cc1,100*!,18%,88*!,11%,4%,-7%
Cc1ccc(C2(C)NC(=O)N(CC(=O)N3CCN(C(=O)c4cccs4)CC3)C2=O)cc1 (configuration not stated),x,0%,x,9%,-26%,-12%
Cc1nc(CCNC(=O)C2CCC(=O)N(Cc3ccc(Cl)cc3)C2)sc1C (configuration not stated),7,0%,1,4%,u,23%
CCCCOc1ccc(NC(=O)c2cnc(C)cn2)cc1,54,-20%,13*,-13%,x,u
COc1ccc(N=Cc2ccccc2O)cc1,x,5%,x,-10%,x,x
CC12CCC(C(=O)NCCCN3CCOCC3)(C(Br)C1=O)C2(C)C (configuration not stated),10,12%,-2,-16%,6%,31%
COc1ccc(/C=C2\SC(=O)N(CCNC(=O)CN3C(=O)NC4(CCCC4)C3=O)C2=O)cc1,x,-1%,x,u,30%,3%
COc1ccc(-n2nnnc2CNC(=O)c2c(-c3ccccc3Cl)noc2C)cc1,x,-2%,x,x,x,x
Cc1cc(C)cc(Oc2nc3ccccn3c(=O)c2/C=C(\C#N)C(=O)NC2CCS(=O)(=O)C2)c1 (configuration not stated),23,14%,-3,-26%,u,-17%
COc1ccc(-c2cc(C(=O)OCC(=O)c3ccc(C)c([N+](=O)[O-])c3)c3ccccc3n2)cc1,8,6%,4,u,5%,-43%
Cc1c(C(=O)N2CCCCC2)c(S(=O)(=O)NCc2ccc(N(C)C)cc2)c(C)n1C,3,-5%,2,16%,-5%,0.83µM*
O=C(OCc1ccc(F)cc1)c1cc2ccccc2cc1O,15,5%,8.6*,-6%,1%,u
CC(C)[C@H](NS(=O)(=O)c1cccc(C(F)(F)F)c1)C(=O)OCC(=O)NC(=O)NCc1ccco1,x,-7%,x,11µM*,x,x
